In PubChem BioAssay (Tox21) one finds Potency and outcome data, which are given here for seven compounds.

Values without a mark were called inactive. Inconclusive results are not listed. Active and inactive are the calls of the source. Unless noted, the call rests on the fitted dose curve.

Assay [1] is described as follows: Nuclear factor erythroid 2-related factor 2/antioxidant responsive element (Nrf2/ARE) small molecule agonists: qHTS cell viability counter screen in human keratinocytes (AID 1919968; active means well fitted curve in the direction sought with a large enough effect in the repeat runs; an effect the other way counts as inactive or inconclusive; further: nearly all actives have a fitted effect of over 55% in size). Put shortly: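 Cytotoxicity was multiplexed with the Nrf2/ARE luciferase assay in the same wells. Stably transfected HaCaT keratinocytes were treated with test compounds for 23 h at 37 C. Cell viability was then measured by CellTiter-Fluor fluorescence.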
(Quantitative high-throughput screening tests each substance at several concentrations.)

Assay [2] has as its target Gonadotropin-releasing hormone receptor (Homo sapiens) (UniProt P30968). Nature of the assay: Human gonadotropin-releasing hormone receptor (GnRHR) small molecule agonists, calcium flux assay in GnRHR-HEK293 cells (AID 1920063). Further: nearly all actives have a fitted effect of over 35% in size. Put shortly: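 Agonist activity was measured as intracellular calcium flux in HEK293 cells engineered to stably express human GnRHR. After dye loading for 1 hour at 37 C, compounds in DMSO were added and fluorescence was followed for 3 minutes.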
A general note: Calcium flux is commonly read through the fluorescence of an indicator in the cells.

The target in assay [3] is KiSS-1 receptor (Homo sapiens) (UniProt Q969F8). As to the kind of experiment: Human kisspeptin (KISS1R) small molecule agonists, calcium flux assay in KISS1R-HEK293 cells (AID 1920064; active means well fitted curve in the direction sought with a large enough effect in the repeat runs; an effect the other way counts as inactive or inconclusive). In short, it runs like this: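 Agonist activity is monitored as intracellular calcium rise in engineered HEK293 cells carrying human KISS1R. Cells are dye-loaded for 1 h at 37 C before compound addition, and fluorescence is recorded for 3 min.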

Assay [4] can be described thus: G protein-coupled receptor (GPCR) small molecule agonists, calcium flux assay: HEK293 wild type cell line counter screen (AID 1920065). In short, it runs like this:
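Seed cells, incubate 18 h (37 C, 5% CO2); add calcium dye, 1 h at 37 C; pin-transfer compounds, ATP control or DMSO; read fluorescence 480/540 nm each second for 3 min.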

Assay [5] is described as follows: p53 small molecule agonists, cell-based qHTS assay with human liver microsomes (AID 1963577). In short, it runs like this: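 p53RE-bla cells, 4,000/well, compound added after 5 h, with human liver microsomes 0.5 mg/mL and NADPH 0.5 mg/mL final; 16 h at 37 C, then LiveBLAzer 2 h RT, fluorescence.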
A short description of assay [6]: p53 small molecule agonists, cell-based qHTS assay with rat liver microsomes (AID 1963578). Put shortly:
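p53RE-bla cells, 4,000/well, pre-incubated 5 h, then given compounds plus rat liver microsomes (0.5 mg/mL final) and NADPH (0.5 mg/mL final). Incubation 16 h at 37 C; beta-lactamase reporter read by LiveBLAzer fluorescence after 2 h at room temperature.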

A short description of assay [7]: p53 small molecule agonists, cell-based qHTS assay with human liver microsomes: qHTS cell viability counter screen (AID 1963579). Further: nearly all actives have a fitted effect of over 45% in size. In short, it runs like this:
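p53RE-bla cells, 4,000/well, dosed 5 hours after plating, with human liver microsomes (0.5 mg/mL final) plus NADPH (0.5 mg/mL final), 16 hours at 37 C. Viability read as CellTiter-Glo luminescence after 30 min at room temperature.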

Assay [8] in a line: p53 small molecule agonists, cell-based qHTS assay with rat liver microsomes: qHTS cell viability counter screen (AID 1963580). Further: nearly all actives have a fitted effect of over 45% in size. Put shortly: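 Counter screen for cytotoxicity under metabolic activation: rat liver microsomes and NADPH, 0.5 mg/mL final each, added with compounds to p53RE-bla HCT-116 cells; 16 h at 37 C, then ATP luminescence read.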
The nature of assay [9]: p53 small molecule agonists, cell-based qHTS assay: qHTS cell viability counter screen (AID 1963581). Further: nearly all actives have a fitted effect of over 45% in size. Put shortly: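 Viability was counter-screened in parallel with the p53 agonist reporter by measuring intracellular ATP luminescence in the same HCT-116 p53RE-bla wells after 16 h compound treatment at 37 C.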
A short description of assay [10]: p53 small molecule agonists, cell-based qHTS assay (AID 1963582; active means well fitted activation curve with a large enough effect in the signal ratio in the repeat runs, not every such curve was filed as active; the % refers to the signal ratio). In short, it runs like this:
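Cells carrying a p53-responsive bla reporter are treated with test compounds for 16 h at 37 C; beta-lactamase activity is then detected with LiveBLAzer B/G FRET substrate after 2 h at room temperature.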

Assay [11] has as its target 5-hydroxytryptamine receptor 2A (Homo sapiens) (UniProt P28223). As to the kind of experiment: 5-hydroxytryptamine receptor 2A (HTR2A) small molecule antagonists, cell-based qHTS assay (AID 1963586). Further: nearly all actives have a fitted effect of over 45% in size. Put shortly: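 CHO cells stably expressing human HTR2A were plated for 18 h at 37 C, then loaded with calcium dye for 1 h. Compounds were preincubated 5 min at room temperature before DOI (4 nM solution) was added. Kinetic fluorescence was read for 3 min.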

Assay [12] shares this target. As to the kind of experiment: 5-hydroxytryptamine receptor 2A (HTR2A) small molecule agonists, cell-based qHTS assay (AID 1963587). Further: nearly all actives have a fitted effect of over 30% in size. Put shortly:
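HTR2A-CHO cells, plated 18 h at 37 C/5% CO2, dye-loaded 1 h at 37 C; compounds in DMSO added by pin tool (agonist mode). Intracellular calcium flux read as kinetic fluorescence on FDSS over 2 min at 1 s intervals.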

Assay [13] concerns the target Muscarinic acetylcholine receptor M1 (Homo sapiens) (UniProt P11229). Nature of the assay: Cholinergic receptor muscarinic 1 (CHRM1) small molecule agonists, cell-based qHTS assay (AID 1963589). Further: nearly all actives have a fitted effect of over 35% in size. In short, it runs like this: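 Cells were plated and incubated 18 h at 37 C/5% CO2, loaded with calcium dye for 1 h at 37 C, then treated with compounds in DMSO. Fluorescence was recorded kinetically at 1 sec intervals.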

Assay [14] is described as follows: cAMP Responsive Elements (CRE) small molecule agonists, cell-based qHTS assay (AID 1963590). In short, it runs like this:
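Cells carrying a CRE-driven beta-lactamase reporter (HEK 293T) are seeded, incubated overnight (18 h), and treated with test compounds for 3 h at 37 C; reporter activity is then detected with a FRET substrate after 2 h at room temperature.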

A short description of assay [15]: cAMP Responsive Elements (CRE) small molecule antagonists, cell-based qHTS assay (AID 1963591; active means well fitted inhibition curve with a large enough effect in the signal ratio in the repeat runs, not every such curve was filed as active; the % refers to the signal ratio). In short, it runs like this: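 Cells (CRE-bla HEK 293T, DMEM with 10% dialyzed FBS and 25 mM HEPES) are seeded and incubated 18 h. Compounds are added with NKH477 agonist at 0.25 uM final for 3 h, then FRET substrate for 2 h.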
Assay [16] has as its target Beta-2 adrenergic receptor (Homo sapiens) (UniProt P07550). Nature of the assay: Adrenergic beta2 receptor (ADRB2) small molecule antagonists, cell-based qHTS assay (AID 1963592). Further: series mostly up to about 92 µM; nearly all actives have a fitted effect of over 50% in size. Put shortly: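 Assay format: CHO-ADRB2 cells, 18-20hr seeding at 37C/5% CO2, then compound plus 1nM isoproterenol agonist mix for 0.5hr RT. Homogeneous time-resolved fluorescence cAMP detection after 1hr, expressed as 665/615 nm ratio.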

In assay [17] the target is D(2) dopamine receptor (Homo sapiens) (UniProt P14416). Nature of the assay: Dopamine D2 receptor (DRD2) small molecule agonists, cell-based qHTS assay (AID 1963594). Further: nearly all actives have a fitted effect of over 35% in size. Further: potency means the concentration at half of the fitted maximal effect. In short, it runs like this:
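HEK293 cells stably expressing DRD2 were cultured 24 h at 37 C, then given Ro20-1724 (0.1 mM final) and compounds for 10 min at room temperature. NKH477 (200nM) was then added for 30 min. cAMP was read by HTRF.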

For assay [18] the target is unchanged. Nature of the assay: Dopamine D2 receptor (DRD2) small molecule antagonists, cell-based qHTS assay (AID 1963595; active means well fitted inhibition curve with a large enough effect in the signal ratio in the repeat runs, with a control signal flat; the % refers to the signal ratio). Put shortly:
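Readout: HTRF cAMP, cAMP-d2 competing with cellular cAMP for anti-cAMP cryptate, read after 1 h. Cells: DRD2-HEK293. Conditions: 0.1 mM Ro20-1724, 12 nM quinpirole, 200 nM NKH477, 30 min RT.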

In assay [19] the target is Muscarinic acetylcholine receptor M1 (Homo sapiens) (UniProt P11229). As to the kind of experiment: Cholinergic receptor muscarinic 1 (CHRM1) small molecule antagonists, cell-based qHTS assay (AID 1963588). Further: nearly all actives have a fitted effect of over 40% in size. Put shortly: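 Compounds were tested at 15 concentrations in three independent runs. Dye-loaded CHRM1-CHO cells were exposed 5 min at room temperature before stimulation by acetylcholine added at 50nM. Intracellular calcium was read kinetically on FDSS for 3 min.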

The nature of assay [20]: Nuclear factor erythroid 2-related factor 2/antioxidant responsive element (Nrf2/ARE) small molecule agonists: luciferase reporter gene qHTS assay in human keratinocytes (AID 1919969). Further: nearly all actives have a fitted effect of over 35% in size. For orientation: Reporter assays use an easily measured gene product as a stand-in for the process of interest.

Sequence of KiSS-1 receptor (Homo sapiens) (Q969F8 whole entry, looked up): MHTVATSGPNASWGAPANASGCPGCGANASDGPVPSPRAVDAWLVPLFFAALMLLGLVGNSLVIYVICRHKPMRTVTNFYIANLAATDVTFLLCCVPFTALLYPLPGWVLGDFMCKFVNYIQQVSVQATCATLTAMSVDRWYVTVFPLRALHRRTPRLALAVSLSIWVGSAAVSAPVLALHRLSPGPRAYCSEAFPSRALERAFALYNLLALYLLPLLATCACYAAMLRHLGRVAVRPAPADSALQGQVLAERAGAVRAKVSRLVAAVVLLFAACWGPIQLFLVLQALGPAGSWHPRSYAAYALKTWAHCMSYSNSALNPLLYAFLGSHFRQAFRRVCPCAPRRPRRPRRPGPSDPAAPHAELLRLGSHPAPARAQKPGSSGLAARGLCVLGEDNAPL
Sequence of Gonadotropin-releasing hormone receptor (Homo sapiens) (P30968 whole entry, looked up): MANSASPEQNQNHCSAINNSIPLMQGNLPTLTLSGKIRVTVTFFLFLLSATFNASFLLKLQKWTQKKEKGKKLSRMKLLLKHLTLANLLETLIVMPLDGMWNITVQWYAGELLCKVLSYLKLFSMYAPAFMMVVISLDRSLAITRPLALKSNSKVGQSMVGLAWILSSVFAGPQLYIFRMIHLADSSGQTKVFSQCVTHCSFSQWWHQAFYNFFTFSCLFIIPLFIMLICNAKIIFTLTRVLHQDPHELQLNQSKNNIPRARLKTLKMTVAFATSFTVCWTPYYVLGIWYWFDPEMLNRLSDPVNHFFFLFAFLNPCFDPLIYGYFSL
Sequence of Beta-2 adrenergic receptor (Homo sapiens) (P07550 whole entry, looked up): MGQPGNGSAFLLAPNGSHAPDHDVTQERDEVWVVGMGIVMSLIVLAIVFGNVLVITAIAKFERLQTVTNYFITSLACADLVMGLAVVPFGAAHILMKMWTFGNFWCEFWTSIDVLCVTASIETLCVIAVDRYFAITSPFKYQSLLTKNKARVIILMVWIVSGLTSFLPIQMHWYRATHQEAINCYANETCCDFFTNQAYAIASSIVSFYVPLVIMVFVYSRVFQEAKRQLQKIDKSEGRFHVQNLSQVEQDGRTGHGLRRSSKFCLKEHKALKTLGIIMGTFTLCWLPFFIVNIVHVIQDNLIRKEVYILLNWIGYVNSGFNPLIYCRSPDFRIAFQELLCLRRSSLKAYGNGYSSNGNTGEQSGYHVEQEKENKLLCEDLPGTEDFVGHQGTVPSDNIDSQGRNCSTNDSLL
Sequence of Muscarinic acetylcholine receptor M1 (Homo sapiens) (P11229 whole entry, looked up): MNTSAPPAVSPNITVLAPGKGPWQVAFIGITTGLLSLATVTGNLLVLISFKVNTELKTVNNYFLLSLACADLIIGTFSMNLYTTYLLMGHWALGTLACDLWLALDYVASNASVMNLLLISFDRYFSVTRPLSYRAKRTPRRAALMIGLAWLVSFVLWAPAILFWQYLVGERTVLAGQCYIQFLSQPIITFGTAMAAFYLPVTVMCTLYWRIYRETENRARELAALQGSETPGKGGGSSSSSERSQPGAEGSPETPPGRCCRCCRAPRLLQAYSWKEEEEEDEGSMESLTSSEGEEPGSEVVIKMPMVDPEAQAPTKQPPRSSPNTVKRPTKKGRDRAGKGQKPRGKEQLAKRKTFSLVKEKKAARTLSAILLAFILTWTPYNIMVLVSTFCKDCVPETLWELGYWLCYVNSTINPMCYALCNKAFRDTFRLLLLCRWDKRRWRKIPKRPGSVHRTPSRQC
Sequence of D(2) dopamine receptor (Homo sapiens) (P14416 whole entry, looked up): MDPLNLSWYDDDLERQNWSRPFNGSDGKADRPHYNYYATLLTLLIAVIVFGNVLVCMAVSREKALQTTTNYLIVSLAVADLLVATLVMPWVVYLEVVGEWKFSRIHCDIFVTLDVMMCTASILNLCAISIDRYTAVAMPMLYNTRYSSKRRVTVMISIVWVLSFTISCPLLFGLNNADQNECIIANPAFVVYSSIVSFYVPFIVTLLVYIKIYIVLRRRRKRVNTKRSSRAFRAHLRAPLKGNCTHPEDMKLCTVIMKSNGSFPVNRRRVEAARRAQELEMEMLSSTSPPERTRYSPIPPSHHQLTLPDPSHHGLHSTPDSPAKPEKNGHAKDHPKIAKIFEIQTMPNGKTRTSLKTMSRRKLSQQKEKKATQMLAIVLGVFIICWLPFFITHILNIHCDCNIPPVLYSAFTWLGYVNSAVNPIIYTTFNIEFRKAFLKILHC
Sequence of 5-hydroxytryptamine receptor 2A (Homo sapiens) (P28223 whole entry, looked up): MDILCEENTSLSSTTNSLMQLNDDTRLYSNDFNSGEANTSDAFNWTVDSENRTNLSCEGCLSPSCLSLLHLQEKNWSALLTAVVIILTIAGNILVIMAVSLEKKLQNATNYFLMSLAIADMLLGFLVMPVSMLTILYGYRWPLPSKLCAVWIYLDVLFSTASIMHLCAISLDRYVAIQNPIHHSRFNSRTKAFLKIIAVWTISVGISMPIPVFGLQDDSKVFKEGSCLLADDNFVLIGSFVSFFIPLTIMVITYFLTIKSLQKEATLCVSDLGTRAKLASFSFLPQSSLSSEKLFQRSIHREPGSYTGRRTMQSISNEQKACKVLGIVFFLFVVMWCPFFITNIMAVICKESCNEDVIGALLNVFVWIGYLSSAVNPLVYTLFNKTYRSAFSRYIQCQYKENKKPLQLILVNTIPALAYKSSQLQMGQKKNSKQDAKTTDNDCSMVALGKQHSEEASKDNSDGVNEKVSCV

For the compound `C[N+]1(C)CCCC(OC(=O)C(O)(c2ccccc2)c2ccccc2)C1` (configuration not stated), the Potency result in [1], in [2], in assay [5], in assay [6], in [7] and in assay [8] was “inactive” in each case. The Potency result in assay [9], in assay [10], in assay [11], in [12], in [13] and in assay [14] was “inactive” throughout. For the same compound, the Potency entry in assay [15], in assay [16], in assay [17] and in [18] was “inactive” each time. The result in assay [3] and in assay [4] was inactive.
On to `COc1cc2c(cc1OC)C(=O)CC2`, for which the Potency entry in assay [1], in assay [2], in [5], in assay [6], in assay [7] and in assay [8] was “inactive” in each case. Besides, the Potency result in assay [9], in assay [10], in [11], in assay [12], in assay [19] and in assay [13] was “inactive” in each case. Moreover, the Potency result in assay [14], in assay [15], in [16], in [17] and in assay [18] was “inactive” in each case. Besides, the outcome in assay [3] and in [4] was inactive.
In the case of `C=CC1CC2C=CC1C2` (configuration not stated), the Potency result in assay [1], in [2], in assay [5], in assay [6], in [7] and in [8] was “inactive” each time. The Potency result in assay [9], in [10], in assay [11], in [12], in assay [19] and in assay [13] was “inactive” in each case. For the same compound, the Potency result in assay [14], in [16], in [17] and in assay [18] was “inactive” in each case. The result in assay [3] and in assay [4] was inactive.
For the compound `Cc1cccc(C)c1NC(=O)c1ccccc1C(=O)O`, the Potency result in assay [1], in [20], in assay [6], in assay [7], in [8] and in assay [9] was “inactive” throughout. For the same compound, the Potency entry in assay [10], in assay [11], in [12], in assay [19], in assay [13] and in [14] was “inactive” in each case. The Potency result in [15], in [16] and in [18] was “inactive” throughout. Moreover, the outcome in assay [4] was inactive.
On to `NS(=O)(=O)c1cc(C2(O)NC(=O)c3ccccc32)ccc1Cl` (configuration not stated), for which the Potency result in assay [1], in assay [2], in [5], in [6], in assay [7] and in assay [8] was “inactive” throughout. In addition, the Potency result in assay [9], in assay [10], in assay [14], in [15], in assay [16] and in assay [17] was “inactive” each time. Further, in assay [18], the Potency entry was “inactive”. The outcome in assay [3] and in assay [4] was inactive.
Consider `CN=C(NC#N)NCCSCc1csc(N=C(N)N)n1`, for which the Potency entry in [1], in [2], in assay [5], in assay [6], in [7] and in assay [8] was “inactive” throughout. Also, the Potency entry in [9], in assay [10], in assay [11], in [12], in [13] and in [14] was “inactive” each time. Besides, the Potency result in assay [15] and in assay [16] was “inactive” each time. Besides, the result in [3] and in assay [4] was inactive. Besides, in assay [17], the Potency was 19.9 µM (active).
As to `C=C(C)C(=O)OC1CC(C)CC(C)(C)C1` (configuration not stated), the Potency result in [1], in [2], in assay [5], in assay [6], in [7] and in assay [8] was “inactive” each time. For the same compound, the Potency result in [9], in [10], in [11], in [12], in [19] and in assay [13] was “inactive” each time. Moreover, the Potency entry in assay [14], in assay [15], in assay [16], in assay [17] and in assay [18] was “inactive” in each case. For the same compound, the outcome in [3] and in [4] was inactive.
